Data reported in the supplement of paper PMC4466140.

B1: unnamed (peptide)
chain: LLLLFVPDSPYDPAI

target: AgAbp1; test: SPOT peptide array binding signal intensity (averaged, normalized) (arbitrary units (background-subtracted, floor 0; scale differs between SH3 domains)); higher = stronger binding of the SH3 domain to the peptide
How it was run: (§1)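 Binding signal refers to normalized, background-subtracted spot intensity averaged over replicates, expressed in arbitrary units that differ between domains. GST-fused SH3 domains from four yeast species were incubated at 10 μg/ml overnight at 4°C on cellulose membranes of synthetic 15-mer peptides with cysteines replaced by serines. Bound protein was detected with anti-GST antibody, an HRP anti-mouse secondary and luminol, and quantified with Genespotter.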

Row | Binder | SPOT peptide array binding signal intensity
1 | B1 | 1

target: AgBbc1; test: as above
How it was run: as §1

Row | Binder | SPOT peptide array binding signal intensity
2 | B1 | 0.75

target: AgBem1-D1; test: as above
How it was run: as §1

Row | Binder | SPOT peptide array binding signal intensity
3 | B1 | 27

target: AgBzz1-D1; test: as above
How it was run: as §1

Row | Binder | SPOT peptide array binding signal intensity
4 | B1 | 17.5

target: AgBzz1-D2; test: as above
How it was run: as §1

Row | Binder | SPOT peptide array binding signal intensity
5 | B1 | 20.5

target: AgCyk3; test: as above
How it was run: as §1

Row | Binder | SPOT peptide array binding signal intensity
6 | B1 | 3

target: AgFus1; test: as above
How it was run: as §1

Row | Binder | SPOT peptide array binding signal intensity
7 | B1 | 2370

target: AgHof1; test: as above
How it was run: as §1

Row | Binder | SPOT peptide array binding signal intensity
8 | B1 | 2.25

target: AgHse1; test: as above
How it was run: as §1

Row | Binder | SPOT peptide array binding signal intensity
9 | B1 | 277

target: AgLsb1; test: as above
How it was run: as §1

Row | Binder | SPOT peptide array binding signal intensity
10 | B1 | ≤ 0

target: AgLsb4; test: as above
How it was run: as §1

Row | Binder | SPOT peptide array binding signal intensity
11 | B1 | 636

target: AgMyo5; test: as above
How it was run: as §1

Row | Binder | SPOT peptide array binding signal intensity
12 | B1 | 1

target: AgNbp2; test: as above
How it was run: as §1

Row | Binder | SPOT peptide array binding signal intensity
13 | B1 | 63

target: AgRvs167; test: as above
How it was run: as §1

Row | Binder | SPOT peptide array binding signal intensity
14 | B1 | 1.67

target: AgSho1; test: as above
How it was run: as §1

Row | Binder | SPOT peptide array binding signal intensity
15 | B1 | 212

target: AgSla1-D1-D2; test: as above
How it was run: as §1

Row | Binder | SPOT peptide array binding signal intensity
16 | B1 | ≤ 0

target: AgSla1-D3; test: as above
How it was run: as §1

Row | Binder | SPOT peptide array binding signal intensity
17 | B1 | 0.5

target: CaAbp1-D1; test: as above
How it was run: as §1

Row | Binder | SPOT peptide array binding signal intensity
18 | B1 | 11

target: CaAbp1-D2; test: as above
How it was run: as §1

Row | Binder | SPOT peptide array binding signal intensity
19 | B1 | 1

target: CaBbc1; test: as above
How it was run: as §1

Row | Binder | SPOT peptide array binding signal intensity
20 | B1 | ≤ 0

target: CaBem1-D1; test: as above
How it was run: as §1

Row | Binder | SPOT peptide array binding signal intensity
21 | B1 | ≤ 0

target: CaBzz1-D1; test: as above
How it was run: as §1

Row | Binder | SPOT peptide array binding signal intensity
22 | B1 | 43.5

target: CaBzz1-D2; test: as above
How it was run: as §1

Row | Binder | SPOT peptide array binding signal intensity
23 | B1 | 19.5

target: CaCyk3; test: as above
How it was run: as §1

Row | Binder | SPOT peptide array binding signal intensity
24 | B1 | 1

target: CaFus1; test: as above
How it was run: as §1

Row | Binder | SPOT peptide array binding signal intensity
25 | B1 | 5080

target: CaHof1; test: as above
How it was run: as §1

Row | Binder | SPOT peptide array binding signal intensity
26 | B1 | 66.8

target: CaHse1; test: as above
How it was run: as §1

Row | Binder | SPOT peptide array binding signal intensity
27 | B1 | 92

target: CaLsb1; test: as above
How it was run: as §1

Row | Binder | SPOT peptide array binding signal intensity
28 | B1 | 1.5

target: CaLsb4; test: as above
How it was run: as §1

Row | Binder | SPOT peptide array binding signal intensity
29 | B1 | ≤ 0

target: CaMyo5; test: as above
How it was run: as §1

Row | Binder | SPOT peptide array binding signal intensity
30 | B1 | 6.25

target: CaNbp2; test: as above
How it was run: as §1

Row | Binder | SPOT peptide array binding signal intensity
31 | B1 | 264

target: CaRvs167; test: as above
How it was run: as §1

Row | Binder | SPOT peptide array binding signal intensity
32 | B1 | 15.8

target: CaRvs167-3; test: as above
How it was run: as §1

Row | Binder | SPOT peptide array binding signal intensity
33 | B1 | 3.5

target: CaSho1; test: as above
How it was run: as §1

Row | Binder | SPOT peptide array binding signal intensity
34 | B1 | 611

target: CaSla1-D1-D2; test: as above
How it was run: as §1

Row | Binder | SPOT peptide array binding signal intensity
35 | B1 | 6.5

target: CaSla1-D3; test: as above
How it was run: as §1

Row | Binder | SPOT peptide array binding signal intensity
36 | B1 | 11.5

target: ScAbp1; test: as above
How it was run: as §1

Row | Binder | SPOT peptide array binding signal intensity
37 | B1 | ≤ 0

target: ScBbc1; test: as above
How it was run: as §1

Row | Binder | SPOT peptide array binding signal intensity
38 | B1 | 0.25

target: ScBem1-D1; test: as above
How it was run: as §1

Row | Binder | SPOT peptide array binding signal intensity
39 | B1 | 7

target: ScBzz1-D1; test: as above
How it was run: as §1

Row | Binder | SPOT peptide array binding signal intensity
40 | B1 | 31

target: ScBzz1-D2; test: as above
How it was run: as §1

Row | Binder | SPOT peptide array binding signal intensity
41 | B1 | 7

target: ScCyk3; test: as above
How it was run: as §1

Row | Binder | SPOT peptide array binding signal intensity
42 | B1 | 37

target: ScFus1; test: as above
How it was run: as §1

Row | Binder | SPOT peptide array binding signal intensity
43 | B1 | 1060

target: ScHof1; test: as above
How it was run: as §1

Row | Binder | SPOT peptide array binding signal intensity
44 | B1 | 2.25

target: ScHse1; test: as above
How it was run: as §1

Row | Binder | SPOT peptide array binding signal intensity
45 | B1 | 662

target: ScLsb1; test: as above
How it was run: as §1

Row | Binder | SPOT peptide array binding signal intensity
46 | B1 | ≤ 0

target: ScLsb2; test: as above
How it was run: as §1

Row | Binder | SPOT peptide array binding signal intensity
47 | B1 | ≤ 0

target: ScLsb3; test: as above
How it was run: as §1

Row | Binder | SPOT peptide array binding signal intensity
48 | B1 | ≤ 0

target: ScLsb4; test: as above
How it was run: as §1

Row | Binder | SPOT peptide array binding signal intensity
49 | B1 | 1

target: ScMyo3; test: as above
How it was run: as §1

Row | Binder | SPOT peptide array binding signal intensity
50 | B1 | ≤ 0

target: ScMyo5; test: as above
How it was run: as §1

Row | Binder | SPOT peptide array binding signal intensity
51 | B1 | ≤ 0

target: ScNbp2; test: as above
How it was run: as §1

Row | Binder | SPOT peptide array binding signal intensity
52 | B1 | 74

target: ScPex13; test: as above
How it was run: as §1

Row | Binder | SPOT peptide array binding signal intensity
53 | B1 | 0.25

target: ScRvs167; test: as above
How it was run: as §1

Row | Binder | SPOT peptide array binding signal intensity
54 | B1 | 0.333

target: ScSho1; test: as above
How it was run: as §1

Row | Binder | SPOT peptide array binding signal intensity
55 | B1 | 1530

target: ScSla1-D1-D2; test: as above
How it was run: as §1

Row | Binder | SPOT peptide array binding signal intensity
56 | B1 | ≤ 0

target: ScSla1-D3; test: as above
How it was run: as §1

Row | Binder | SPOT peptide array binding signal intensity
57 | B1 | 27.5

target: SpAbp1-D1; test: as above
How it was run: as §1

Row | Binder | SPOT peptide array binding signal intensity
58 | B1 | 1

target: SpBbc1; test: as above
How it was run: as §1

Row | Binder | SPOT peptide array binding signal intensity
59 | B1 | ≤ 0

target: SpBzz1-D1; test: as above
How it was run: as §1

Row | Binder | SPOT peptide array binding signal intensity
60 | B1 | 26
